SMILES strings stand for the structures. Screen size: about 2,400 compounds; about 580 (24%) were called active. The list is a sample of the results. Values without a mark were called inactive.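 How the source made its calls: active means activity change at or above the mean plus 3 SD of buffer wells without dofetilide, per plate; inactive means the rest.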

Data on 30 compounds can be found in PubChem BioAssay AID1942 (Johns Hopkins Ion Channel Center, 2009).

For the assay, the target named is Potassium voltage-gated channel subfamily KQT member 2 (Rattus norvegicus) (UniProt O88943). Put plainly: rat KCNQ2 channel activation by compounds alone, confirmation, counter-screen for hERG block protector project, cell-based, CHO, FluxOR thallium flux (AID 1942).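 Further: normalized value minus buffer-control mean plus three SD of buffer wells.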 The note with it: CHO-KCNQ2 cells, FluxOR thallium flux fluorescence; at 10 µM; hits give high values.
Potassium voltage-gated channel subfamily KQT member 2 (Rattus norvegicus), sequence (O88943 whole entry, looked up): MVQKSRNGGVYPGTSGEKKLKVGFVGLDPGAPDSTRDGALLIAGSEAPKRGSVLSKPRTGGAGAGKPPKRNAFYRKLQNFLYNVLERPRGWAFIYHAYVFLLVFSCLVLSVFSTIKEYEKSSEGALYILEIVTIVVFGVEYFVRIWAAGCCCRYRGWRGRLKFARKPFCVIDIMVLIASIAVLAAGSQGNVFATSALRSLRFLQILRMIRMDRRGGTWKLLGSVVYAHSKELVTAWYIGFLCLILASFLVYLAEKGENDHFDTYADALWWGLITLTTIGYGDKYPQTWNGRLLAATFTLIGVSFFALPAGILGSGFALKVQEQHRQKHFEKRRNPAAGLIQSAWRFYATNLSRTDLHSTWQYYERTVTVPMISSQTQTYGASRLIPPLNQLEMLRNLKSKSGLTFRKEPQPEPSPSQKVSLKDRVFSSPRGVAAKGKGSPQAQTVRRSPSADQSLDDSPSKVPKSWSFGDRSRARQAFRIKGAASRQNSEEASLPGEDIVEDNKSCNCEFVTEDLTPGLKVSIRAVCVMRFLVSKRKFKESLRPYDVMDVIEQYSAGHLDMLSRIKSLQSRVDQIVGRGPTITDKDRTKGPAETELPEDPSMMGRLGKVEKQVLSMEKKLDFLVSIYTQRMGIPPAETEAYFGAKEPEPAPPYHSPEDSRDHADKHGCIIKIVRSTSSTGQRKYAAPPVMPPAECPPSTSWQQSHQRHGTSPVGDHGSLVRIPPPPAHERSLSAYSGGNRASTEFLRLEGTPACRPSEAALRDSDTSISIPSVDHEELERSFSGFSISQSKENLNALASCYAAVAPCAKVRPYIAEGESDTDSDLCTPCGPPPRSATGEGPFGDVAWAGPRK
With `O=C1CCCN1C(=O)COc1ccccc1[N+](=O)[O-]`, the activity change, less the hit threshold was -15.5%.
As for `COc1ccccc1C(=O)NCc1ccc2c(c1)OCO2`, the figure is -21.4%; as for `C/C(N)=C(/C#N)C(=O)COC(=O)C1CCC(C(C)(C)C)CC1` (stereo not given), -10%; as for `CN(C)CCCN=C(NO)c1ccc(Cl)cc1Cl`, -14.9%.
The figure for `CCN(CC)CCOC(=O)C(c1ccccc1)c1ccccc1` is -11.4%.
As for `CC1(C)CC2(CCO1)C(Nc1ccccc1)=NC(=S)N2CC(N)=O` (stereo not given), the figure is -15.8%.
Regarding `Cc1ccc(NC(=S)N2CCN(c3ccccc3F)CC2)c(C)c1`, the activity change, less the hit threshold was -10.4%.
Regarding `Cc1nc2c(C(=O)NCc3cccs3)cnn2c(C)c1Cc1ccccc1`, the activity change, less the hit threshold was -25.2%.
As for `CC1=NN(C(=O)c2ccccc2Br)C(O)(c2ccc(Cl)cc2)C1` (stereo not given), the figure is -27.3%; as for `COc1cccc2sc(Nc3nnc(-c4ccccc4Cl)o3)nc12`, 9.4% (active).
As for `COc1ccc(C(=O)CSc2nnc3ccc(-c4ccccn4)nn23)cc1`, the figure is -17.4%; as for `Cc1nn(CCC#N)c2nc(-c3ccccc3)cc(C(F)(F)F)c12`, -22.2%.
`O=c1[nH]c(SCc2cccc(Cl)c2)nc2ccccc12`: the activity change, less the hit threshold is -14.1%.
Consider `Clc1ccc(Nc2nc3cccnc3s2)cc1`, for which the activity change, less the hit threshold is -20.7%.
The figure for `COc1ccc(NC(=O)c2ccc(COCC(F)(F)C(F)F)cc2)cc1` is -19.7%; for `O=[N+]([O-])c1cccc(/C=N/N=C\c2ccccc2)c1` it is -20.8%; for `Cc1ccc(O)c(Sc2cc(C)ccc2O)c1` it is 2% (active).
As for `CC(C)Oc1cccc(C(=O)NC(=S)N2CCN(c3ccc(C(F)(F)F)cc3[N+](=O)[O-])CC2)c1`, the figure is -12.3%.
With `Cc1cc(=O)[nH]c(N/N=C2/CCCC/C2=C\c2ccccc2)n1`, the activity change, less the hit threshold is -11.4%.
On to `COc1ccc(NC(=S)NC(=O)c2ccc(Br)o2)cc1`, for which the activity change, less the hit threshold is 11.8% (active).
Regarding `CC1=CCC[C@@H]2[C@@](C)(CC/C(C)=C/C(=O)O)[C@H](C)CC[C@@]12C`, the activity change, less the hit threshold is -3.2%.
As for `CCC(=O)c1cc2c(C)cc(=O)oc2c(C)c1O`, the figure is -12.6%.
As for `Oc1c(N=NC(=S)Nc2ccccc2F)c2ccccc2n1Cc1ccccc1`, the activity change, less the hit threshold was -9.8%.
As for `O=C(Nc1cccn(Cc2c(Cl)cccc2Cl)c1=O)c1ccccc1Cl`, the figure is -24.1%; as for `Cc1cccc(Cn2c(O)c(N=NC(=S)Nc3ccccc3F)c3ccccc32)c1`, -22.3%.
As for `CCOC(=O)C1CCCCN1Cc1ccc(F)cc1` (stereo not given), the figure is 4.5% (active).
As for `CCC(C)c1ccccc1NC(=O)c1[nH]c(C)c(C(C)=O)c1C` (stereo not given), the activity change, less the hit threshold was -22.3%.
With `O=[N+]([O-])c1cc(F)c2cccnc2c1O`, the activity change, less the hit threshold is 6.4% (active).
The figure for `COc1ccc(C(=O)NC(=S)NCCO)cc1Br` is -13.1%.
The figure for `Nc1ccc(C(=O)OCC(=O)N2CCN(C(=O)c3ccco3)CC2)cc1[N+](=O)[O-]` is -23.4%.
